Experimental data taken from the supplement of paper PMC10338343.
± gives the standard deviation. In all, about 6,600 sequences were measured (“pre-steady-state target cleavage rate”: median about 0.07, highest 2% from about 0.72 on). The full list was thinned out, with the highest values kept by preference.

Each sequence was assayed on MIWI (PIWIL1) piRISC loaded with Kctd7 piRNA (30 nt) (assay: pre-steady-state target cleavage rate (min^-1); MIWI and MILI are mouse PIWI proteins and EfPiwi is from a freshwater sponge; tags in brackets are library labels; higher = faster piRNA-guided slicing of the target). Settings: guide: Kctd7 piRNA 5'p-UGUUAAUCUCUCAGAGAAGGUGACAGUGAU; auxiliary factor: 500 nM mouse GTSF1.
Method: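 Cleave-'n-Seq: a library of target RNAs (target site embedded in constant flanks, ACAGCATTCCGCGTTAGTGATATCCG... 5' flank; DNA-blocked outside the site) at 0.1 nM was incubated with 1 nM active mouse MILI or MIWI piRISC (synthetic 5'-monophosphorylated piRNA guide) with or without 500 nM mouse GTSF1 at 33 °C for 1 min to 16 h. Uncleaved targets were sequenced and normalised to non-target controls, and the pooled three trials were fitted to a burst-and-steady-state model to give the pre-steady-state cleavage rate (min^-1; k3 is constrained to at most 1e-4). Sequence is the target site only; target names encode pairing extent (gX:gY) and contiguous / 1-mismatch / 2-mismatch / bulge geometry. Fits with R² ≤ 0 are excluded.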

Sequence | pre-steady-state target cleavage rate
AUCGCUGUCACCUUCUCUGAGAGAUUAACA | 0.825 ± 0.042
UAGUGACUCACCUUCUCUGACACAUUAACA | 0.00928 ± 0.0035
AUCUCUGUCACCUUCUCUGAGAGAUUUUGA | 0.191 ± 0.042
UAGUCUCUCACCUUCUGUGAGAGAUUAACA | 0.00482 ± 0.0046
UAGUGACUCACCAUCUCUGAGAGUUUAACA | 0.173 ± 0.035
UUCACUGUCACCUUGCUCUGAGAGAUUAACA | 0.747 ± 0.11
UUCACUUGUCACCUUCUCUGAGAGAUUAACA | 0.63 ± 0.09
UACACUGUCACACUUCUCUGAGAGAUUAACA | 0.544 ± 0.023
UUCAGUGUCACCUUCUCUGAGAGAUAAACA | 0.264 ± 0.033
UUCACUGUCGCCUUCUCUGAGAGAUUAACA | 0.665 ± 0.043
UAGUCUGUCACCUUCACUGAGAGAUUAACA | 0.39 ± 0.02
UAGACUGUCACCUCUCUGAGAGAUUAACA | 0.321 ± 0.036
UAGUGAGUCACCUUCUGUCAGAGAUUAACA | 0.00937 ± 0.0041
UACACUCUCACCUUCACUGAGAGAUUAACA | 0.256 ± 0.02
UAGACUGUCACGCUUCUCUGAGAGAUUAACA | 0.563 ± 0.029
UAGUGACUCACCUUCUCUGACAGAUUAACA | 0.393 ± 0.048
AUCACUGUCACCUUCCCUGAGAGAUUAACA | 0.449 ± 0.064
UACACUGUCACCUUCUCUGAGAGUUUAUCA | 0.137 ± 0.041
UAGUCUCUCACCUUCUCUGUGAGAUUAACA | 0.2 ± 0.015
UAGACUGUCACCAUUCUCUGAGAGAUUAACA | 0.792 ± 0.055
UACACUGUCACCUCUCUGAGAGAUUAACA | 0.5 ± 0.035
UACGCUGUCACCUUCUCUGAGAGAUUAACA | 0.745 ± 0.038
UUCACUGUCACCUAGUCUGAGAGAUUUUGA | 0.111 ± 0.03
UACACUGUCUGCUUCUCUGAGAGAUUAACA | 0.708 ± 0.043
UAGUGUGUCACCUACUCUCAGAGAUUAACA | 0.0454 ± 0.009

Sequence | pre-steady-state target cleavage rate
UAGACUGUCAUCUUCUCUGAGAGAUUAACA | 0.848 ± 0.051
UACACUCUCACCUUCUCUGAGUGAUUAACA | 0.0216 ± 0.0064
UAGUCUGUCACCUCUCUCUGAGAGAUUAACA | 0.481 ± 0.032
AUGACUGUCACCUACUCUGAGAGAUUAACA | 0.736 ± 0.042
UAGUCUGUCUCCUUCUGUGAGAGAUUAACA | 0.536 ± 0.028
UAGUGACACACCAUCUCUGAGAGAUUAACA | 0.274 ± 0.027
UAGUGAGUGACCUUCUCAGAGAGAUUAACA | 0.226 ± 0.026
UAGACUGUCAACCUUCUCUGAGAGAUUAACA | 0.282 ± 0.023
UAGUGACAGUCCUUCUCUGAGGGAUUAACA | 0.0348 ± 0.0076
AUCACUGUCACCUUCUCUGAGAGAUUAAUCA | 0.381 ± 0.04
UAGUCUGUCUCCAUCUCUGAGAGAUUAACA | 0.509 ± 0.034
UAGACUCUCACCUUCUCUGAGAGAUUUUGA | 0.0479 ± 0.011
AACACUGUCACCAUCUCUGAGAGAUUAACA | 0.77 ± 0.035
UAGACUGUCACCUUCUCUCAGAGUUUAACA | 0.0473 ± 0.0063
UAGAGUGUCACCAUCUCUGAGAGAUUAACA | 0.741 ± 0.045
UAGUGACAGACCUUACUCUGAGAGAUUAACA | 0.0198 ± 0.0041
AUCUCUGUCACCUUCUCUGAGAGUUUAACA | 0.711 ± 0.12
AUCUCUGUCACCUACUCUGAGAGAUUAACA | 0.627 ± 0.042
UAGUGACAGACCUUCUCUGAGAUAUUAACA | 0.0437 ± 0.011
UACACGUCACCUUCUCUGAGAGAUUAACA | 0.737 ± 0.043
UUCACUGUGACCUUCUCUGAGAGAUUAUGA | 0.119 ± 0.021
UACAGUGUCACCUACUCUGAGAGAUUAACA | 0.585 ± 0.038
AUCACUGCUCACCUUCUCUGAGAGAUUAACA | 0.8 ± 0.051
UAGAGUGUCACCUUCUCUGAGAGAUAAACA | 0.362 ± 0.038
UAGACUGUCACCAUCUCUGUGAGAUUAACA | 0.155 ± 0.013

Sequence | pre-steady-state target cleavage rate
UAGUGACAGACCUUCUCUGAGAGAUAUACA | 0.0324 ± 0.0083
UAGACAGUGACCUUCUCUGAGAGAUUAACA | 0.554 ± 0.033
UAGACUGUCACCUUCUCUGAGAGCAUUAACA | 0.38 ± 0.025
UAGUGUGUCACCUUCUCUGAGACAUAAACA | 0.0331 ± 0.0077
AUCACUGUCACCUUCUUCUGAGAGAUUAACA | 0.212 ± 0.046
UACACUGCUCACCUUCUCUGAGAGAUUAACA | 0.623 ± 0.035
AUCACUGUCACCUUCUCUCUGAGAUUAACA | 0.0402 ± 0.0095
UAGAGACUCACCUUCUCUGAGAGAUUAUGA | 0.0764 ± 0.014
UUCACUGUCACCUUGUCUGAGAGAUUUUGA | 1.06 ± 0.27
UACACUGUUACCUUCUCUGAGAGAUUAACA | 0.441 ± 0.024
UAGUGAGACACCUUCUCUGAGAGAUUAAGA | 0.0909 ± 0.019
UAGUGACAGACCUUCACUGAGAGUUUAACA | 0.0305 ± 0.011
UAGACUGUCACCUUCUCUGAGAGGAUUAACA | 0.369 ± 0.036
AUCACUGUCAACCUUCUCUGAGAGAUUAACA | 0.269 ± 0.021
UUCACUGUCACCUUCUCUGAAGAGAUUAACA | 0.019 ± 0.0081
UAGAAUGUCACCUUCUCUGAGAGAUUAACA | 0.652 ± 0.038
UACACUGUCACCUUCUCUGUCAGAUUAACA | 0.0245 ± 0.008
UAGUCUGUCACCUUCUCUGAGAGAUUAGACA | 0.138 ± 0.041
AUCACUCACACCUUCUCUGAGAGAUUAACA | 0.587 ± 0.027
UACACUGUCACCUUCACUGAGAGAUUUUGA | 0.302 ± 0.099
AUCACUGUCAUCUUCUCUGAGAGAUUAACA | 0.827 ± 0.041
UUCACUGUACACCUUCUCUGAGAGAUUAACA | 0.655 ± 0.033
UAGACUGUACACCUUCUCUGAGAGAUUAACA | 0.779 ± 0.055
UUGACUGUCACGUUCUCUGAGAGAUUAACA | 0.711 ± 0.037
